Lassa entry inh: blocks Lassa virus binding to or entry into cells; Lassa virus pseudotype entry inhibition, cell reporter; Potency, µM (doses to about 37.9 µM), without a hit: at the top dose activity change, negative = inhibition, hits mostly inhibitors; actives 1.2% (n = 300,000); calls by dose curve; tested in HEK293 cells; also: potency is read from the fitted curve at half-maximal effect; nearly all actives have a fitted effect of over 50% in size
FMDV inh: blocks foot and mouth disease virus. actives 1.2% (n = 410,000). FMDV antiviral cell-based qHTS. Potency, µM (highest dose often 57.9 µM), for inactives: top-dose activity change, negative = inhibition, actives largely listed as inhibitors; calls by dose curve; tested in HEK293T cells; also: read-out not given here; potency is read from the fitted curve at half-maximal effect; nearly all actives have a fitted effect of over 45% in size
HCMV antiviral: blocks human cytomegalovirus replication. HFF cells, HCMV-luciferase reporter, 72 h; stronger effect = lower value. activity change, negative = inhibition, % at 57.5 µM. actives 4.5% (n = 410,000); in the data active = activity change below about -60%; inconclusive = no clear call, values can overlap the other calls; inactive = above about -39%
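Human foreskin fibroblasts infected with luciferase-reporter HCMV at MOI 1 PFU/cell, compounds at two doses. Luciferase measured 72 h post infection; normalized to buffer-only basal and Salinomycin (10uM) controls.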
Vaccinia mCherry: inhibitors of vaccinia virus infection (mCherry reporter signal); Vaccinia virus mCherry reporter infection, fluorescence; Potency, µM (titrated, usually from 36.5 µM), inactives show at the top dose activity change, negative = inhibition, usual class: inhibitors; actives 0.63% (n = 310,000); AID 720579; calls by dose curve; tested in A549 cells; also: potency is read from the fitted curve at half-maximal effect; nearly all actives have a fitted effect of over 35% in size
Marburg entry inh: blocks Marburg virus binding to or entry into cells | Marburg virus pseudotyped entry inhibition, cell reporter | Potency, µM (titrated, usually from 37.8 µM), without a hit: at the highest dose activity change, negative = inhibition, actives largely listed as inhibitors | actives 1.8% (n = 300,000) | AID 540276; calls by dose curve; tested in HEK293 cells; also: potency is read from the fitted curve at half-maximal effect
Vaccinia Venus: inhibitors of vaccinia virus (Venus reporter); Vaccinia virus Venus reporter expression, fluorescence; Potency, µM (series often up to 36.5 µM), for inactives: top-dose activity change, negative = inhibition, usual class: inhibitors; actives 0.46% (n = 330,000); AID 720580; calls by dose curve; tested in A549 cells; also: potency is read from the fitted curve at half-maximal effect; nearly all actives have a fitted effect of over 30% in size
The depositor's hits bear a star; i = inactive; ? = inconclusive; . = not tested or not shown; ! = not confirmed by another sample; [ ] = remark or other dose. Sampled rows, rich in hits. Any-hit rate of the full collection: about 6.5%. % is scaled to controls: 0 for no effect and ±100 for the full control effect.

SMILES | Lassa entry inh | FMDV inh | HCMV antiviral | Vaccinia mCherry | Marburg entry inh | Vaccinia Venus
OC(c1cccc(Cl)c1)c1nnc(Nc2cccc(Oc3ccccc3)c2)s1 (stereo unspecified) | . | . | -19.4 | . | . | .
COc1cc2c(cc1OC)C(Cc1ccc(O)cc1)NCC2 (stereo unspecified) | -0.5% | -22.5% | -78.5* | -14.9% | ? | -7.1%
Nc1ccc(/C=C/c2ccc3cccnc3c2)cc1 | . | . | . | 17.3% | . | -4.0%
CN(C)CCNC(=O)c1ccc(Cn2c(=O)c3cccn3c3cccnc32)cc1 | ? | -11.8% | ? | -12.3% | . | -5.8%
O=C(NCc1ccccn1)Nc1cc(Cl)cc(Cl)c1 | . | 2.2% | -24.1 | . | . | .
C=CCC(O)c1nc(C(=O)Nc2ccc(F)cc2)cs1 (stereo unspecified) | . | . | -13.8 | . | . | .
COc1ccc(CCN2CCC(CNC(=O)c3cnn(-c4cccc(Cl)c4)c3C3CCN(C(=O)OC(C)(C)C)CC3)CC2)cc1 | -23.7%[46.1 µM] | -6.0% | -100.9* | ? | . | ?
CCCCc1ccc(C2C3=C(CC(C)(C)CC3=O)NC3=C2C(=O)c2ccccc23)cc1 (stereo unspecified) | ? | -9.1% | -86.0* | -29.6% | ? | ?
COc1cc2c(cc1OC)C(c1ccc(-c3cc(Cl)ccc3Cl)o1)=NCC2 | ? | 17.8µM* | . | -22.1% | ? | -16.2%
Cc1c(C(=O)NCC2COCCO2)cnn1-c1nccc(-c2cccs2)n1 (stereo unspecified) | . | 32.0% | . | -4.3% | . | -13.4%
COc1ccc(N(CC(=O)NCc2ccco2)S(=O)(=O)c2ccccc2)cc1 | . | 15.8% | 13.2 | -12.1% | -9.0%[46.1 µM] | -6.5%
O=C(Nc1ccc(Br)cc1)c1cccc(S(=O)(=O)Nc2cnc3ccccc3c2)c1 | ? | -22.5% | -23.8 | ? | 2.82µM* | ?
COc1ccc2nc(NC(=O)CN(C)S(=O)(=O)c3cccs3)sc2c1 | -10.7% | 11.4% | -72.0* | ? | 1.1% | -25.9%
NC(=O)c1ccc(N=Cc2ccc([N+](=O)[O-])s2)cc1 | ? | ? | -97.5* | -8.2% | ? | 8.7%
Cc1c(C(=O)N/N=C/c2ccc(Cl)cc2)[nH]c2ccc(Cl)cc12 | . | 59.3% | -89.4* | ? | . | ?
COc1ccc(Oc2cnc3ccccc3n2)cc1 | -2.9% | 41.8% | -63.1* | i | 5.3%[46.1 µM] | -2.0%
COc1ccc(C23CC4CC(CC(C4)C2)C3)cc1C(=O)NCCN(C)C | . | -19.2% | -70.0* | . | . | .
O=C(NNC(=S)Nc1ccc(Cl)c(Cl)c1)c1ccccn1 | . | 12.4% | -82.3* | ? | . | ?
C[C@H]1C=CCC(=O)N[C@@H](c2ccc3ccccc3c2)[C@@H](C)C=CCC(=O)N[C@@H]1c1ccc2ccccc2c1 | . | . | . | . | 20.2%[14.2 µM] | .
CCCCCC(=O)Nc1ccc(NC(=O)c2cc3ccccc3o2)c(OC)c1 | 25.4%[46.1 µM] | -20.3% | -30.4 | ? | . | ?
COc1ccccc1NS(=O)(=O)c1cc(NC(=O)c2sccc2C)ccc1N1CCCC1 | -17.6% | 91.1% | ? | -10.0% | ? | 5.8%
CCOC(=O)C1(Cc2cccc(OC)c2)CCN(Cc2ccccc2OC)CC1 | -26.0% | ? | -61.9* | -19.3% | ? | -16.3%
O=C1C(Cc2ccccc2)NC(=S)N1Cc1ccccc1 (stereo unspecified) | . | -6.6% | -19.8 | . | . | .
Oc1cc(NCCN2CCOCC2)cc2cccnc12 | . | ? | -87.4* | . | . | .
CC(C)C[C@H]1COc2cc(F)ccc2S(=O)(=O)N1 | -1.8%[46.1 µM] | . | . | . | . | .
SMILES | Lassa entry inh | FMDV inh | HCMV antiviral | Vaccinia mCherry | Marburg entry inh | Vaccinia Venus
COc1ccc(/C=C/C2=CCN(Cc3ccc(OC)cc3)CC2)cc1 | -16.0%[46.1 µM] | -7.4% | ? | -28.9% | 4.47µM* | -16.1%
Nc1nc(Nc2ccccc2)nc2ccccc12 | ? | -43.1% | 229.3 | i | ? | -23.8%
Cc1cc(N/C=C/C(=O)c2cccs2)ccc1F | . | 21.9% | -101.2* | . | . | .
O=C(CC1CC1)N1CC(=O)N2[C@@H](CO)[C@@H](c3ccc(Br)cc3)[C@@H]2C1 | . | . | -20.8 | . | . | .
CC(CCN1CCCCc2nc(C)c(C)cc21)=NO[C@@H](C)CN1CCCCc2nc(C)c(C)cc21 | ? | . | . | . | 5.6%[14.2 µM] | .
CC1CN(CC(=O)Nc2cccc(C(=O)Nc3cccc(C(F)(F)F)c3)c2)CC(C)O1 (stereo unspecified) | ? | ? | -27.0 | -13.1% | ? | ?
C#CCOCCOCCOCCNc1nc(N2CCN(C(=O)CCCCCCCCCCNC(=O)Cn3cc(C[C@@H](C)O)nn3)CC2)nc(N2CCN(C(=O)CCCCCCCCCCNC(=O)[C@H](CO)n3cc(CCCSC)nn3)CC2)n1 | . | -22.4% | -84.6* | i | . | ?
N#CC(C#N)=C1C=CC=CN1/C(=C\c1ccco1)C(=O)c1ccc(Cl)cc1 | ? | ? | -97.2* | ? | ? | 28.2µM*
Cc1sc2nc(CN3CCOCC3)nc(Cl)c2c1C | -12.1% | -0.4% | -17.1 | -6.1% | ? | -26.4%
CCOc1cc(Br)c(C(=O)O)cc1OCC | 0.4% | 19.1% | -23.0 | . | 0.0% | .
O=S(=O)(c1ccc(Cl)cc1)c1cnc2ccccc2n1 | ? | 25.1µM* | -31.7 | -9.2% | -61.1%[46.1 µM] | -3.8%
CCN1CCN(c2ccc(NS(=O)(=O)c3c(C)nc4sccn4c3=O)cc2Cl)CC1 | -25.2%[46.1 µM] | -9.5% | -68.0* | -16.1%[7.34 µM] | ? | -11.3%[7.34 µM]
Cc1cccc(CSc2nnc3[nH]c(=O)cc(-c4ccccc4)n23)c1 | ? | 0.2% | 3.2 | -11.6% | . | -1.9%
CCOc1nc2ccccc2cc1C=O | -5.3% | 5.5% | -72.9* | -10.6% | 2.6%[46.1 µM] | -7.3%
[O-]C(=C(C(=S)Nc1cccc2ccccc12)[n+]1ccccc1)c1ccc2c(c1)OCCO2 | -26.8%[46.1 µM] | 12.2% | . | ? | -12.0%[46.1 µM] | -0.1%
Cc1nc(Nc2ccc(Cl)c(Cl)c2)sc1C(=O)Nc1ccccc1 | ? | -20.6% | -89.3* | . | ? | .
CCc1ccc(NC(=O)c2sc3nc(C)c(C(=O)Nc4ccc(C)cc4C)c(-c4ccco4)c3c2N)cc1 | ? | -17.1% | -19.8 | 12.3% | 20.7%[46.1 µM] | 5.7%
CC(C)c1ccc(NC2=NCC(=O)N2Cc2cccs2)cc1 | ? | 20.2% | -60.4* | -7.4% | ? | -23.1%

Bioassay records as filed in PubChem.
